# Rows were chosen to be rich in hits. Some 3.4% of all compounds tested hit in one or more screens of this group.
# Tau fil binding: tau filament binding. P10636. recombinant tau filaments, thioflavin S fluorescence, 15 h; filaments grown with octadecylsulfate alongside compound. Potency, µM (doses to about 57.1 µM), without a hit: at the top dose activity change, negative = inhibition. hit rate 2% among 71,000. AID 596;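 further: on the % scale 0 is the no-effect control and ±100 the full control effect; actives lower thioflavin S fluorescence by blocking filaments or displacing dye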
# Target sequence (P10636 whole entry, looked up): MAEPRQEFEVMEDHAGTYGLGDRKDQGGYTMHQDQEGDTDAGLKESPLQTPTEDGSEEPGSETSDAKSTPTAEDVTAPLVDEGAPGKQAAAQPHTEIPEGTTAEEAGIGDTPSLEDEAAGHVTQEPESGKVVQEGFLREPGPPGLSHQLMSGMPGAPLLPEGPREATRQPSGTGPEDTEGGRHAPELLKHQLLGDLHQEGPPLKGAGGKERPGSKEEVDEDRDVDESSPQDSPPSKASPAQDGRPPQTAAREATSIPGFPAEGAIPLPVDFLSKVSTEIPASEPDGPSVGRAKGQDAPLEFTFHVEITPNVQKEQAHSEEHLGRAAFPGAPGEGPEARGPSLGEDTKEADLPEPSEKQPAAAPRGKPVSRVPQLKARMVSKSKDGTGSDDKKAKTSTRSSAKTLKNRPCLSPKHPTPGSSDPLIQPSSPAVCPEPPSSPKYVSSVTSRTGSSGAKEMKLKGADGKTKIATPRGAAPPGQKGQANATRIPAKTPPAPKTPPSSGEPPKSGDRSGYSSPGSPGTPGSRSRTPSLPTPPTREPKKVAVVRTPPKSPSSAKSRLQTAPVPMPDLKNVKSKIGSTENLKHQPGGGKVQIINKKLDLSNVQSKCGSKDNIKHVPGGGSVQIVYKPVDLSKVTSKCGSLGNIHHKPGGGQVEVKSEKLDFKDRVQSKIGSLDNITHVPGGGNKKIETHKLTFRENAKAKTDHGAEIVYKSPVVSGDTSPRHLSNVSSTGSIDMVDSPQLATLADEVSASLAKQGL
#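 Thioflavine S fluorescence (ex 450, em 510 nm) reports filaments formed from 1 uM human tau plus 30 uM ODS over 15 h at 37 C (10 mM HEPES pH 7.4, 100 mM NaCl, 5 mM DTT); compounds displacing dye or blocking filaments lower signal.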
# Luciferase inh: inhibitors of firefly luciferase | P08659 | purified firefly luciferase, luminescence, 8 min | Potency, µM (series often up to 57.1 µM), for the others: at the top dose activity change, negative = inhibition, hits mostly inhibitors | hit rate 2.2% among 72,000 | AID 411; further: on the % scale 0 is the no-effect control and ±100 the full control effect; nearly all actives have a fitted effect of over 40% in size
#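 Inhibition of light generation by firefly luciferase from ATP and luciferin was profiled with concentration-response curves per sample, ATP held at 10 uM within the enzyme's linear range. Plates were read by luminescence after an 8-minute ambient incubation.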
# p53ts 39C tox: cytotoxicity in p53ts cells at nonpermissive temperature | Potency, µM (highest dose often 46.1 µM), for the others: at the highest dose activity change, negative = cell killing, actives largely listed as cytotoxic | H1299-p53A138V viability at 39C, ATP luminescence, 24 h | hit rate 1.5% among 130,000; further: on the % scale 0 is the no-effect control and ±100 the full control effect; nearly all actives have a fitted effect of over 55% in size
# p53ts 32C kill: p53ts cell cytotoxicity, permissive temperature | H1299-p53A138V at 32C, ATP luminescence viability, 24 h | Potency, µM (doses to about 46.1 µM), for the others: at the top dose activity change, negative = cytotoxicity, usual class: cytotoxic | hit rate 0.93% among 130,000 | AID 924;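 further: 0% = DMSO and -100% = full killing by reference compound; nearly all actives have a fitted effect of over 55% in size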
#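 ATP-content luminescence (ATPlite) read-out after 24 h compound exposure at 32C in H1299-p53A138V cells (600/well). Tested up to 46 uM. Normalized to DMSO (0%) and 100 uM tamoxifen (100% killing); Hill-fit AC50.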
# Imprint erasure: induces erasure of genomic imprints in mouse ES cells | mouse ES Peg3-LacZ reporter, beta-gal luminescence, 40 h | Potency, µM (highest dose often 60.7 µM), for the others: at the highest dose activity change, positive = activation, actives largely listed as activators | hit rate 0.02% among 110,000
#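 Each well holds 300 Peg3LacZ-Neo (maternal) female ES cells incubated 40 h at 37C, 5% CO2. LacZ is measured by BetaGlo luminescence, with AC50 and maximum efficacy derived from dose-response curves.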
# * marks the source's active call; other numbers are inactive results; i = inactive; ? = inconclusive; · = no result shown; ! = a repeat was not active; [ ] = remark or other dose. The call rests on the fitted dose curve; in most records, active means well fitted curve in the direction sought with a large enough effect; inconclusive means small, poorly fitted or top-dose-only effect, or another doubt; inactive means no such curve, though single readings can be large; an effect the other way counts as inactive or inconclusive. Potency means the concentration at half of the fitted maximal effect.
SMILES,Tau fil binding,Luciferase inh,p53ts 39C tox,p53ts 32C kill,Imprint erasure
Cc1ccc(C(=O)Nc2ccc(-c3nc4ccccc4o3)cc2)cc1Cl,·,·,27%,-2%,-6%[10.9 µM]
Cc1cc(C)cc(-n2ccn(CC(=O)Nc3cc(C)ccc3C)c(=O)c2=O)c1,·,·,-7%,-7%,5%[10.9 µM]
COc1ccc(-c2cc(C(F)(F)F)nc(S(=O)(=O)CCC(=O)N3CCOCC3)n2)cc1,328%,-1%,?,5µM*,-1%
Cc1ccc(Cl)cc1-n1c(=O)c2sc3ccccc3c2n(Cc2ccccc2)c1=O,·,·,-2%,-1%,-4%[10.9 µM]
CCOc1cccc(C(=O)Nc2ccc(N3CCN(S(C)(=O)=O)CC3)cc2)c1,-15%,-2%,-6%,-9%,-4%
CNc1nc(-c2ccc(Cl)cc2)cs1,7%,10µM*,-19%,-23%,-33%
Cc1ccc(C)c(Cn2c(=O)n(CCCCC(=O)NCc3ccccc3Cl)c(=O)c3ccccc32)c1,·,·,25µM*,3%,10%[10.9 µM]
Cc1noc(C(=O)Nc2ccc3c(c2)OCO3)c1Cl,10µM*,13µM*,-26%,?,-75%
CCOc1ccc2nc(N3CCCC(C(=O)NCCCOC)C3)sc2c1 (configuration not stated),·,·,10µM*,?,14%[10.9 µM]
CN(CCc1ccccn1)c1ccc2c(c1)C(=O)c1ccccc1-2,4µM*,-24%[11.4 µM],-6%[9.22 µM],2%[9.22 µM],-7%[10.9 µM]
O=C(Oc1ccc(-c2cn3c(n2)SCC3)cc1)c1ccccc1,64%,13µM*,-23%,-14%,-30%
COc1cc(-c2cc(OC)c3c(C)oc(C)c3c(=O)c2)ccc1O,-28%,2%,-26%,-6%,-17%
COc1cc(Cl)c(C)cc1Nc1nc2ccccc2n2cnnc12,·,·,-11%,5%,11%[10.9 µM]
COc1cc(C(=O)Nc2ccc(OCc3cc(=O)n4cccc(C)c4n3)cc2)cc(OC)c1OC,·,·,32µM*,?,-10%[10.9 µM]
N[C@@H](Cc1cc(-c2ccc(Cl)cc2Cl)cc(CP(=O)(O)O)c1O)C(=O)O,40µM*,-2%,3%,5%,-2%
COCC(=O)N1CCC2(CC1)CCN(c1ccncc1)CC2,18%,0%[11.4 µM],-8%,-8%,·
CC(C)n1nnc2cc(C(=O)O)ccc21,·,·,·,·,-4%
COc1ccc(C(c2sc3ncnn3c2O)N2CC(C)OC(C)C2)cc1OC (configuration not stated),1%,13µM*,-5%,-14%,-8%
COCCn1c(C)cc(C(=O)COC(=O)c2ccc3ncsc3c2)c1C,7%,25µM*,5%,-7%,-19%
CN(C)CC(=O)N1c2ccccc2CCc2ccc(NC(=O)c3ccc(N)cc3)cc21,16µM*,-21%,-14%,-17%,29%
CC1=C(C(=O)Nc2ccc(C)cc2C)C(c2ccccc2C)n2ncnc2N1 (configuration not stated),·,·,-13%,0%,-8%[10.9 µM]
O=C(Nc1ccc(-c2cn3ccsc3n2)cc1)C1CCCC1,-1%,2.5µM*,2.5µM*,5µM*,-45%
c1ccc(-c2noc(COc3ccc4c(c3)OCO4)n2)cc1,-11%,-11%,2%,-3%,-1%
COc1cccc(CNC(=O)c2sc3nc[nH]c(=O)c3c2C)c1,·,·,-18%,6%,27%[10.9 µM]
CC1CCC/C(=C\Nc2ccc3c(c2)OCO3)C1=O (configuration not stated),25µM*,10µM*,-15%,-24%,4%
SMILES,Tau fil binding,Luciferase inh,p53ts 39C tox,p53ts 32C kill,Imprint erasure
CCC1=C2CC[C@H]3C(=O)NC(=O)[C@H]3[C@H]2[C@@]2(C)C(=NCC(=O)OC)OC(=O)N2C1=O,·,·,11%,14%,0%
Cc1ccc2nc(-c3ccc(NC(=O)c4ccco4)cc3)[nH]c2c1,i,5µM*,-13%,-20%,-37%
c1ccc(-c2nnc3sc(-c4ccncc4)nn23)cc1,-9%,1%,4%,8%,-11%
O=C(CCCOc1ccc(Cl)cc1)N1CCOCC1,7%,2%,2%,2%,-14%
CCC(=O)NCCc1nc2cc(NC(=O)c3cccc(Br)c3)ccc2n1C,·,·,10µM*,13µM*,-22%[10.9 µM]
OC[C@@H]1O[C@@H](n2cnc3c(N[C@@H]4C[C@@H]5CC[C@H]4C5)ncnc32)[C@@H](O)[C@H]1O,-8%,-2%,6%,-10%,·
CC(=O)Nc1ccc(-c2cn3ccsc3n2)cc1,2%,16µM*,?,10µM*,-48%
O=C(NCc1ccco1)c1cc(-c2ccc3c(c2)OCO3)on1,42%,-8%,-30%,-16%,-54%
O=C(NCc1ccc(F)cc1)c1cnc(N2CCCCC2)c2ccccc12,·,·,-25%,7%,-4%[10.9 µM]
O=C(Nc1cccc2cccc(NC(=O)c3ccco3)c12)c1ccco1,13µM*,2%,1%,3%,1%
